# Measurements taken from PMC7862700, “An all-to-all approach to the identification of sequence-specific readers for epigenetic DNA modifications on cytosine”.
# Target: SPI1 (Homo sapiens, UniProt P17947 1-270)
# Test: DAPPL (digital affinity profiling via proximity ligation, sequencing); 10 mM Tris-HCl pH 7.5, 50 mM NaCl, 1 mM DTT, 4% glycerol, room temperature, 30 min; GST-TFs on glutathione beads, 16-mer random dsDNA library, 0.1% formaldehyde crosslink after washing; high values mean tight binding
# Conditions: protein: recombinant; tags: N-terminal GST; dsDNA, one strand shown
# Outline: (§1)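 Binding signal is each hexamer's read frequency for a factor divided by its frequency in the tag-only sample. The factors were GST-fused human transcription factors from yeast, captured on glutathione beads, DNA-barcoded and pooled with that sample. Pools were incubated with 200 nmole of a random double-stranded 16-mer DNA library in Tris/NaCl/DTT/glycerol buffer at room temperature for 30 min, then washed, crosslinked with 0.1% formaldehyde, proximity-ligated with BsaI/T4 ligase (1 h, 37 °C), PCR-amplified and sequenced on an Illumina NextSeq500.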
row,Sequence,binding signal
1,AGTGAA,"1.26 fold enrichment (6-mer frequency, TF over GST control)"
2,AAAGAG,"1.45 fold enrichment (6-mer frequency, TF over GST control)"
3,AGTGAT,"1.06 fold enrichment (6-mer frequency, TF over GST control)"
4,AAGAGG,"1.56 fold enrichment (6-mer frequency, TF over GST control)"
5,AGTGCG,"1.14 fold enrichment (6-mer frequency, TF over GST control)"
6,AGAGGA,"1.22 fold enrichment (6-mer frequency, TF over GST control)"
7,AGTGGA,"1.08 fold enrichment (6-mer frequency, TF over GST control)"
8,GGGAAG,"1.51 fold enrichment (6-mer frequency, TF over GST control)"
9,TAGGGA,"1.05 fold enrichment (6-mer frequency, TF over GST control)"
10,TGAGGA,"1.07 fold enrichment (6-mer frequency, TF over GST control)"
11,GTGTGC,"1.01 fold enrichment (6-mer frequency, TF over GST control)"
12,GAGGAA,"1.64 fold enrichment (6-mer frequency, TF over GST control)"
13,AGCGGA,"1.26 fold enrichment (6-mer frequency, TF over GST control)"
14,GGGGAA,"1.21 fold enrichment (6-mer frequency, TF over GST control)"

# Target: SPIB (Homo sapiens, UniProt Q01892 1-262)
# Sequence (Q01892 whole entry): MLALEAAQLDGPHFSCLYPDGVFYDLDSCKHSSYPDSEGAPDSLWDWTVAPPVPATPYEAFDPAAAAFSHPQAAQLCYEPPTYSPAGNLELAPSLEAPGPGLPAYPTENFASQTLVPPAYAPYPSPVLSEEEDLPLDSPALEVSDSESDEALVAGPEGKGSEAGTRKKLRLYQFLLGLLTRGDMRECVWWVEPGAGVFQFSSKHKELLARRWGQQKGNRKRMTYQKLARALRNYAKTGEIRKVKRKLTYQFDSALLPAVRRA
# Test: as above
# Conditions: protein: recombinant; tags: N-terminal GST; dsDNA, one strand shown
# Outline: as §1
row,Sequence,binding signal
1,AGCGTA,"1.02 fold enrichment (6-mer frequency, TF over GST control)"
2,GTGGTG,"1.02 fold enrichment (6-mer frequency, TF over GST control)"
3,CGCTGA,"1.01 fold enrichment (6-mer frequency, TF over GST control)"
4,TCGCAG,"1.04 fold enrichment (6-mer frequency, TF over GST control)"

# Target: T1, ELK3 (Homo sapiens, UniProt P41970 1-407)
# T1 sequence: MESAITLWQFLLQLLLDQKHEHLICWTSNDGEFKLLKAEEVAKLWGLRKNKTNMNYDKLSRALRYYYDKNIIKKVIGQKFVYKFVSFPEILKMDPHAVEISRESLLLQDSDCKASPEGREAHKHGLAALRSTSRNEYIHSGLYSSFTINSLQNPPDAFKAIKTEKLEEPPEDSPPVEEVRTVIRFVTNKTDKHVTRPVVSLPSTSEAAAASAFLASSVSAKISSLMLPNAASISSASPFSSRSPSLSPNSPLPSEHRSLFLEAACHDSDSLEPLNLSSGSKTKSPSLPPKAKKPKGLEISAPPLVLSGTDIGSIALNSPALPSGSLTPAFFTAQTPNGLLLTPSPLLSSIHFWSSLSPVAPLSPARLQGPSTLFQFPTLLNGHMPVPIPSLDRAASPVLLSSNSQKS
# Test: as above
# Conditions: protein: recombinant; tags: N-terminal GST; dsDNA, one strand shown
# Outline: as §1
row,Sequence,binding signal
1,AAACGT,"1.06 fold enrichment (6-mer frequency, TF over GST control)"
2,CGAGCG,"1.01 fold enrichment (6-mer frequency, TF over GST control)"
3,GCCACG,"1.03 fold enrichment (6-mer frequency, TF over GST control)"
4,CCGTAG,"1.02 fold enrichment (6-mer frequency, TF over GST control)"
5,CGGAAT,"1.01 fold enrichment (6-mer frequency, TF over GST control)"

# Target: T2, FEV (Homo sapiens, UniProt Q99581 1-238)
# T2 sequence: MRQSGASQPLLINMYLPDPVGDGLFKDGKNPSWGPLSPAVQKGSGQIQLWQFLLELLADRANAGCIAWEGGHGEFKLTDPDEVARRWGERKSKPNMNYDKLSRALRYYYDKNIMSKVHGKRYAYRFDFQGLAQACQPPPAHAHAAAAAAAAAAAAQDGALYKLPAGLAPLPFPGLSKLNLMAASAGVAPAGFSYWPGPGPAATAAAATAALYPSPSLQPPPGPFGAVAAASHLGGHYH
# Test: as above
# Conditions: protein: recombinant; tags: N-terminal GST; dsDNA, one strand shown
# Outline: as §1
row,Sequence,binding signal
1,CGGCCG,"1.03 fold enrichment (6-mer frequency, TF over GST control)"
2,CGGACA,"1 fold enrichment (6-mer frequency, TF over GST control)"
3,GGACCG,"1.12 fold enrichment (6-mer frequency, TF over GST control)"

# Target: T3, ETV7 (Homo sapiens, UniProt Q9Y603 1-341)
# T3 sequence: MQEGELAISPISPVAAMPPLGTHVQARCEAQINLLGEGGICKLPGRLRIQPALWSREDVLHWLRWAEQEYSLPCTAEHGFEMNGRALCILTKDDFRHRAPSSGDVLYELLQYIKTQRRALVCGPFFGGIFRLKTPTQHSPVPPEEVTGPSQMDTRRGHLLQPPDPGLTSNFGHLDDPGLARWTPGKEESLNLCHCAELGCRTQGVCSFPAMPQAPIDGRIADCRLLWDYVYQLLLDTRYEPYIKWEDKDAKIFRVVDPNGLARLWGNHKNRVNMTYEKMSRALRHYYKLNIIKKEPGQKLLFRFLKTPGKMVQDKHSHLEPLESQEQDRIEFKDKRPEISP
# Test: as above
# Conditions: protein: recombinant; tags: N-terminal GST; dsDNA, one strand shown
# Outline: as §1
row,Sequence,binding signal
1,CAGCGA,"1.01 fold enrichment (6-mer frequency, TF over GST control)"
2,GTGGTG,"1 fold enrichment (6-mer frequency, TF over GST control)"
3,CACGGT,"1 fold enrichment (6-mer frequency, TF over GST control)"
4,GCCACG,"1.03 fold enrichment (6-mer frequency, TF over GST control)"
5,GCGCGG,"1.01 fold enrichment (6-mer frequency, TF over GST control)"
6,GGGTAC,"1 fold enrichment (6-mer frequency, TF over GST control)"
7,AAAGTG,"1.04 fold enrichment (6-mer frequency, TF over GST control)"
8,ACGGGT,"1.01 fold enrichment (6-mer frequency, TF over GST control)"
